Screening results deposited in PubChem BioAssay by National Center for Advancing Translational Sciences (NCATS).
TbPYK inhibitor: blocks Trypanosoma brucei pyruvate kinase. Q57TT1. TbPYK enzyme, Kinase-Glo Plus ATP luminescence, 45 min. hit rate 0.12% among 410,000. Potency, µM (series often up to 76.8 µM), for inactives: at the top dose activity, negative = inhibition, hits mostly inhibitors. AID 624173; further: potency means the concentration at half of the fitted maximal effect; on the % scale 0 is the no-effect control and ±100 the full control effect; nearly all actives have a fitted effect of over 50% in size
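Enzyme and substrate buffer are dispensed first and compound is pin-transferred. ADP at 130 uM final then starts the reaction, which runs 45 min at room temperature. Detection reagent is added for 10 min before luminescence is imaged.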
Shiga toxin inh: blocks Shiga toxin action in Vero cells. Vero cells, Shiga toxin protein synthesis inhibition reporter. inhibition, % at 38.7 µM. hit rate 9.2% among 290,000. AID 2315; in the data active means inhibition mostly above about 28%, no sharp cut-off; inactive means mostly below about 43%; further: 0% is about no effect
Cycloheximide cs: affects cycloheximide protein synthesis inhibition readout, counter-screen; cell reporter, cycloheximide protein synthesis inhibition counterscreen; max response, %; hit rate 12% among 300,000; AID 2314; in the data active means max response mostly above about 13%, no sharp cut-off; inactive means mostly below about 14%; further: read at 38.3 µM for the half of the compounds with a filed dose; 0% is about no effect
Giardia FBPA inh: blocks Giardia fructose-bisphosphate aldolase activity; hit rate 0.71% among 290,000; A8B2U2; AID 2451; purified Giardia FBPA; Potency, µM (titrated, usually from 59.6 µM), inactives show at the top dose activity, negative = inhibition, hits mostly inhibitors; further: potency means the concentration at half of the fitted maximal effect; on the % scale 0 is the no-effect control and ±100 the full control effect; nearly all actives have a fitted effect of over 55% in size
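Giardia FBPA (40 nM reagent) was preincubated 10 min at RT with compound (up to 57.5 uM final), then substrate plus GAPDH/TPI/NAD/arsenate coupling system with diaphorase/resazurin was added; resorufin fluorescence (525/598 nm) was read after 20 min.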
LmPK inhibitor: inhibitors of Leishmania mexicana pyruvate kinase; hit rate 0.37% among 290,000; Q27686; AID 1721; Potency, µM (titrated, usually from 57.5 µM), without a hit: top-dose activity change, negative = inhibition, usual class: inhibitors; purified LmPK, Kinase-Glo ATP luminescence, 1 h; further: potency means the concentration at half of the fitted maximal effect; on the % scale 0 is the no-effect control and ±100 the full control effect
Target sequence (Q27686 whole entry, looked up): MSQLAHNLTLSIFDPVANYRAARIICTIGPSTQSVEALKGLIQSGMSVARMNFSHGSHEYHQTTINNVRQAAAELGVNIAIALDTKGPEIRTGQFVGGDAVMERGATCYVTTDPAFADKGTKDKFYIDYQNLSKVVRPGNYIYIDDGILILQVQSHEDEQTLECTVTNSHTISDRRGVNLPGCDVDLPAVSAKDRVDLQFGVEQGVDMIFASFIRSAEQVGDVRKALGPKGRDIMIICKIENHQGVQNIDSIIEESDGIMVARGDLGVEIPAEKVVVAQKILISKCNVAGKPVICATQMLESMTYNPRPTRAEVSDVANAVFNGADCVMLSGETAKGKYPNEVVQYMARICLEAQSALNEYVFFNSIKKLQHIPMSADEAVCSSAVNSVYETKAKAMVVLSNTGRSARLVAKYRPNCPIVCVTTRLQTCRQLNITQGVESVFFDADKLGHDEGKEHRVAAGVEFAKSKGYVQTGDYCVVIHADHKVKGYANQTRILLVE
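In 50 mM imidazole pH 7.2 with 7 mM MgCl2, LmPK (0.1 nM) turned over PEP (0.5 mM) and ADP (0.1 mM) for 1 h at room temperature. Luciferase read-out of ATP.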
RE007 growth inh: less growth of the S. pombe RE007 Vpr strain | S. pombe RE007 Vpr strain, BacTiter-Glo ATP luminescence, 24 h | Potency, µM (highest dose often 92.2 µM), without a hit: at the top dose activity change, negative = less growth, most hits filed as inhibitors | hit rate 0.21% among 360,000 | AID 651644; active means well fitted falling curve with a large enough effect; inconclusive means small, poorly fitted or top-dose-only effect; inactive means no such curve, though single readings can be large or run the other way; further: potency means the concentration at half of the fitted maximal effect; on the % scale 0 is the no-effect control and ±100 the full control effect; nearly all actives have a fitted effect of over 50% in size
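Fission yeast strain RE007, carrying one chromosomally integrated HIV-1 vpr copy, was seeded at OD 0.01 in PMG+AL medium with 23 nL pinned compound. After 24 h at 30 °C and 99% humidity, viability was read by BacTiter-Glo luminescence.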
Active calls of the source: *; u = inconclusive; x = no result shown; [ ] = dose if it differs, or a comment. This excerpt belongs to a sample that is enriched for hits. Unless noted, the call rests on the fitted dose curve; in most records, active means well fitted curve in the direction sought with a large enough effect; inconclusive means small, poorly fitted or top-dose-only effect, or another doubt; inactive means no such curve, though single readings can be large; an effect the other way counts as inactive or inconclusive.

SMILES	TbPYK inhibitor	Shiga toxin inh	Cycloheximide cs	Giardia FBPA inh	LmPK inhibitor	RE007 growth inh
CC(C)c1ccc(/C=N/N2CCN(c3ccccn3)CC2)cc1	-1%	43*	21*	0%	-1%	-7%
COc1ccc(C(=O)CCNc2cccc(Cl)c2)cc1	-3%	24	9	1%	1%	380%
COCCNC(=S)N/N=C(\C)c1ccccc1O	-5%	94*	31*	15%	-4%	-20%
Cc1cc(N/N=C/c2ccc([N+](=O)[O-])o2)nc2ccccc12	-1%	48*	15*	-7%	-4%	-22%
COc1ccccc1CN1CCN(Cc2nc(-c3cccs3)no2)CC1	-14%	85*	50*	2%	7%	-13%
O=C(Cn1c(=O)n(Cc2ccco2)c(=O)c2sc3ccccc3c21)Nc1ccc(F)cc1F	-14%	x	x	x	x	x
O=C(Nc1ccc(F)c(Cl)c1)N1CCN2CCCCC2C1 (configuration not stated)	2%	x	x	x	x	x
Cc1ccc2cccc(NC(=S)NC(=O)c3ccn(C)n3)c2n1	-4%	-7	-1	u	5%	10%
O=C(Nc1ccc(Cl)cc1)C(Cl)C(=O)c1ccccc1 (configuration not stated)	u	53	19*	-2%	-1%	11µM*
COc1ccc(-c2csc(=Nc3c(C)n(C)n(-c4ccccc4)c3=O)n2C(C)(C)C)cc1	-17%	4	0	13%	0%	5%
Cc1c(NCc2cc(Cl)cc(Cl)c2O)c(=O)n(-c2ccccc2)n1C	1%	-10	-3	-2%	-8%	-8%
Cc1cccc(C(=O)NCC(c2ccc(F)cc2)N2CCOCC2)c1 (configuration not stated)	-2%	23	4	2%	1%	-1%
COCCn1c(SCC(=O)Nc2ncc(C)s2)nc2sc3c(c2c1=O)CCC3	x	38	25*	-5%	7%	x
CNc1ccc2c3c(cccc13)C(=O)N(C)C2=O	-13%	-4	-3	-4%	1%	x
Oc1ccccc1/C=N/N1CCN(c2ccccn2)CC1	-6%	90*	37*	-4%	-4%	-13%
Clc1cccc(-n2ncc3c(Nc4ccc5c(c4)OCCO5)ncnc32)c1	4%	x	x	x	x	x
ON/C=N/C(=S)Nc1ncc(C(F)(F)F)cc1Cl	2%	36	13	-7%	1%	-17%
Cc1cc2ccccn2c1C(=O)c1ccc([N+](=O)[O-])o1	1%	23	34*	-10%	-4%	-5%
c1ccc(Nc2cc(-c3ccoc3)ncn2)cc1	x	x	x	-21%	x	x
O=c1c2ccccc2nc(/C=C/c2c[nH]c3ccccc23)n1CCO	9%	65*	38*	-8%	3%	-8%
CNC(=S)N/N=C1\C(=O)c2cccc3cccc1c23	0%	23	23*	-1%	0%	-12%
Cc1ccc(C)c(NC(=S)N2CCCC2)c1	-1%	-12	-3	-28%	0%	0%
CCOc1ccccc1Nc1sc(C(=O)c2ccc(Cl)cc2)c(N)c1C(=O)NCCc1ccccc1	1%	x	x	x	x	x
Cc1cc2cc(CNC(=O)NC3CCCCC3)ccc2[nH]1	0%	40*	18*	-9%	7%	-5%
COc1ccc(-c2cc(C(=O)N3CCCc4ccccc43)no2)cc1OC	15%	-16	18	17%	-1%	10%
SMILES	TbPYK inhibitor	Shiga toxin inh	Cycloheximide cs	Giardia FBPA inh	LmPK inhibitor	RE007 growth inh
CCn1c(C(=O)OC)cc2c1ccn2-c1ccc(F)cc1	u	113*	54*	-13%	4%	-20%
CC(=O)c1cccc(NC(=O)c2cc(-c3ccc(F)cc3)on2)c1	1%	-5	-1	-1%	0%	8%
N=C1C(c2nc3ccccc3s2)=C(O)CN1c1ccccc1	1%	39	33*	-1%	4%	1%
Cc1csc2nc(COc3ccccc3NC(=O)c3ccco3)cc(=O)n12	-3%	x	x	x	x	x
O=C1CCOc2cc(OCc3ccccc3)ccc21	-2%	50*	33*	-6%	u	-21%
CC(NC(=O)COC(=O)C12CC3CC(CC(O)(C3)C1)C2)c1ccccc1 (configuration not stated)	9%	x	x	x	x	4%
CCc1[nH]nc(C(=O)N/N=C/c2ccncc2)c1C	-1%	50*	24*	x	-17%	-13%
S=c1[nH]nc(-c2ccco2)n1-c1ccccc1Cl	u	67*	33*	-16%	u	-16%
C/C(=N\N=C\c1ccccc1F)c1nnn(-c2nonc2N)c1C	1%	80*	16*	4%	2%	5%
O=C1c2ccccc2C(Nc2ccc3c(c2)OCO3)N1Cc1ccco1 (configuration not stated)	u	21*	10	-22%	3%	4%
O=C(CSc1nnc2ccccn12)Nc1ccc2c(c1)OCCO2	1%	130*	26*	3%	1%	-14%
COc1ccc(-c2nnc(N)s2)cc1	-6%	39	37*	6%	-7%	-11%
CCc1ccccc1-n1c2c(cc(-c3nc(-c4ccc(Cl)cc4)cs3)c1=O)C(=O)CC(C)(C)C2	-5%	x	x	x	x	x
O=Nc1c2nc3ccccc3n(O)c-2c2ccccc12	x	115*	73*	-7%	-21%	x
CCC1CCc2nc3sc(C(=O)Nc4ccc(C)cc4C)c(N)c3cc2C1 (configuration not stated)	-1%	x	x	x	x	x
COC(=O)c1ccc2nc(C)cc(Nc3cccc(Cl)c3C)c2c1	2%	x	x	x	x	x
CC(C)(C)c1ccc(/C=N/NC(=O)C2CCCC2)cc1	4%	133*	51*	x	0%	-2%
CC[C@H](C)[C@H](N)C(=O)N[C@@H](CC(N)=O)C(=O)N1CCC[C@H]1C(=O)N[C@H](C(=O)N[C@@H](Cc1ccc(O)cc1)C(=O)N[C@@H](CCCN=C(N)N)C(=O)N[C@@H](CC(C)C)C(=O)N[C@@H](CCCN=C(N)N)C(=O)N[C@@H](Cc1ccc(O)cc1)C(N)=O)[C@@H](C)CC	x	-4	-5	0%	x	x
Cc1nnc(N2CCN(c3cccc(C(F)(F)F)c3)CC2)c2c1nnn2Cc1ccccc1	3%	x	x	x	x	x
CCc1c(C)c(C#N)c2[nH]c3ccccc3n2c1=S	14µM*	-5	-2	u	u	-10%
Cc1cc(C)cc(NC(=S)N2CCCC2)c1	1%	-4	-3	x	3%	15%
CCCCNC(=S)N/N=C1\C(=O)c2cccc3cccc1c23	-10%	-7	1	8%	7%	-1%
Cc1coc2cc3oc(=O)c4c(c3cc12)CCC4	x	12	-5	5%	-7%	x
CCOc1ccccc1/C=C(/NC(=O)c1ccccc1)C(=O)NCC(=O)O	-2%	-11	-1	5%	2%	5%
CC(C)(C)c1ccc(C(=O)NCC(=O)OCC(=O)Nc2nc(-c3ccc(F)cc3)cs2)cc1	-3%	25	15	-5%	1%	-5%
CC1CCN(C(=O)C2CCN(S(=O)(=O)c3cccs3)CC2)CC1	-5%	41	17*	1%	0%	6%
COc1cc2c(cc1NC(=O)Nc1ccc(C)cc1)oc1ccccc12	2%	28	19*	-4%	2%	-19%
